Data as given in the supplement of paper PMC8728848.
Only a selection was taken, and the strongest signals are over-represented in it overall.

Experiments:
Assay in all cases: glycan array binding signal (z-score within array); higher = stronger binding
Conditions in all cases: glycan notation: IUPAC condensed, linker removed
[1] = molecular target: Fuc(a1-2)Gal(b1-3)GlcNAc(b1-2)Man(a1-3)[Fuc(a1-2)Gal(b1-3)GlcNAc(b1-2)Man(a1-6)]Man(b1-4)GlcNAc(b1-4)GlcNAc
How it was run: (§1)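 The Consortium for Functional Glycomics database supplied 3228 glycan arrays, of which those lacking an available protein sequence were dropped. The binding signal, a within-array Z-score, was averaged across arrays of the same protein sequence and across linkers. Negative scores can be read as non-binding.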

Fuc(a1-2)Gal(b1-4)Glc = molecular target: Fuc(a1-2)Gal(b1-4)Glc
How it was run: as §1

[2] = molecular target: Fuc(a1-2)Gal(b1-4)GlcNAc(b1-3)[Fuc(a1-2)Gal(b1-4)GlcNAc(b1-6)]GalNAc
How it was run: as §1

[3] = molecular target: Fuc(a1-2)Gal6S(b1-3)GlcNAc6S
How it was run: as §1

[4] = molecular target: Fuc(a1-2)[Gal(a1-3)]Gal(b1-4)[Fuc(a1-3)]GlcNAc
How it was run: as §1

[5] = molecular target: Fuc(a1-2)[GalNAc(a1-3)]Gal(b1-3)GlcNAc(b1-3)GalNAc
How it was run: as §1

[6] = molecular target: Fuc(a1-2)[GalNAc(a1-3)]Gal(b1-4)Glc
How it was run: as §1

[7] = molecular target: Fuc(a1-2)[GalNAc(a1-4)]Gal(b1-4)GlcNAc
How it was run: as §1

[8] = molecular target: Fuc(a1-3)[Gal(b1-4)]GlcNAc(b1-6)GalNAc
How it was run: as §1

[9] = molecular target: Gal(b1-4)GlcNAc(b1-2)Man(a1-3)[Gal(b1-4)GlcNAc(b1-2)Man(a1-6)]Man(b1-4)GlcNAc(b1-4)[Fuc(a1-6)]GlcNAc
How it was run: as §1

[10] = molecular target: Gal(b1-4)GlcNAc(b1-2)Man(a1-3)[GlcNAc(b1-4)][Gal(b1-4)GlcNAc(b1-2)Man(a1-6)]Man(b1-4)GlcNAc(b1-4)GlcNAc
How it was run: as §1

[11] = molecular target: Gal(b1-4)GlcNAc(b1-2)[Gal(b1-4)GlcNAc(b1-6)]Man(a1-6)[GlcNAc(b1-4)][Gal(b1-4)GlcNAc(b1-2)Man(a1-3)]Man(b1-4)GlcNAc(b1-4)GlcNAc
How it was run: as §1

[12] = molecular target: Gal(b1-4)GlcNAc(b1-3)Gal(b1-4)GlcNAc(b1-2)[Gal(b1-4)GlcNAc(b1-3)Gal(b1-4)GlcNAc(b1-6)]Man(a1-6)[Gal(b1-4)GlcNAc(b1-3)Gal(b1-4)GlcNAc(b1-2)Man(a1-3)]Man(b1-4)GlcNAc(b1-4)GlcNAc
How it was run: as §1

[13] = molecular target: Gal(b1-4)GlcNAc(b1-3)Gal(b1-4)GlcNAc(b1-3)Gal(b1-4)GlcNAc
How it was run: as §1

[14] = molecular target: Gal(b1-4)GlcNAc(b1-3)Gal(b1-4)GlcNAc(b1-3)Gal(b1-4)GlcNAc(b1-3)Gal(b1-4)GlcNAc(b1-2)Man(a1-3)[Gal(b1-4)GlcNAc(b1-3)Gal(b1-4)GlcNAc(b1-3)Gal(b1-4)GlcNAc(b1-3)Gal(b1-4)GlcNAc(b1-2)Man(a1-6)]Man(b1-4)GlcNAc(b1-4)[Fuc(a1-6)]GlcNAc
How it was run: as §1

[15] = molecular target: Gal(b1-4)GlcNAc(b1-3)[Gal(b1-4)GlcNAc(b1-6)]Gal(b1-4)GlcNAc
How it was run: as §1

[16] = molecular target: Gal(b1-4)GlcNAc(b1-3)[GlcNAc(b1-6)]Gal(b1-4)GlcNAc
How it was run: as §1

[17] = molecular target: GalNAc(b1-3)Gal(a1-4)Gal(b1-4)GlcNAc
How it was run: as §1

GlcA(b1-6)Gal = molecular target: GlcA(b1-6)Gal
How it was run: as §1

[18] = molecular target: GlcNAc(b1-3)Gal(b1-3)GalNAc
How it was run: as §1

[19] = molecular target: GlcNAc(b1-3)Gal(b1-4)GlcNAc(b1-3)Gal(b1-4)GlcNAc(b1-2)Man(a1-3)[GlcNAc(b1-3)Gal(b1-4)GlcNAc(b1-3)Gal(b1-4)GlcNAc(b1-2)Man(a1-6)]Man(b1-4)GlcNAc(b1-4)GlcNAc
How it was run: as §1

[20] = molecular target: GlcNAc(b1-3)Gal(b1-4)GlcNAc(b1-3)Gal(b1-4)GlcNAc(b1-3)Gal(b1-4)GlcNAc(b1-2)[GlcNAc(b1-3)Gal(b1-4)GlcNAc(b1-3)Gal(b1-4)GlcNAc(b1-3)Gal(b1-4)GlcNAc(b1-6)]Man(a1-6)[GlcNAc(b1-3)Gal(b1-4)GlcNAc(b1-3)Gal(b1-4)GlcNAc(b1-3)Gal(b1-4)GlcNAc(b1-2)Man(a1-3)]Man(b1-4)GlcNAc(b1-4)[Fuc(a1-6)]GlcNAc
How it was run: as §1

[21] = molecular target: GlcNAc(b1-4)GlcNAc(b1-4)GlcNAc(b1-4)GlcNAc(b1-4)GlcNAc(b1-4)GlcNAc
How it was run: as §1

[22] = molecular target: Man(a1-3)[Man(a1-6)]Man(a1-6)[Man(a1-3)]Man
How it was run: as §1

[23] = molecular target: Neu5Ac(a2-3)Gal(b1-4)GlcNAc(b1-2)Man
How it was run: as §1

[24] = molecular target: Neu5Ac(a2-3)Gal(b1-4)GlcNAc(b1-3)Gal(b1-3)GlcNAc
How it was run: as §1

[25] = molecular target: Neu5Ac(a2-3)Gal(b1-4)GlcNAc(b1-3)Gal(b1-4)GlcNAc(b1-3)Gal(b1-4)GlcNAc
How it was run: as §1

[26] = molecular target: Neu5Ac(a2-3)Gal(b1-4)GlcNAc(b1-3)Gal(b1-4)GlcNAc(b1-3)GalNAc
How it was run: as §1

[27] = molecular target: Neu5Ac(a2-3)Gal(b1-4)[Fuc(a1-3)]GlcNAc(b1-6)[Neu5Ac(a2-3)Gal(b1-3)]GalNAc
How it was run: as §1

[28] = molecular target: Neu5Ac(a2-6)Gal(b1-4)GlcNAc(b1-3)Gal(b1-4)GlcNAc(b1-6)[Gal(b1-3)]GalNAc
How it was run: as §1

[29] = molecular target: Neu5Ac(a2-6)Gal(b1-4)GlcNAc(b1-6)GalNAc
How it was run: as §1

[30] = molecular target: Neu5Ac(a2-8)Neu5Ac(a2-8)Neu5Ac(a2-3)Gal(b1-4)Glc
How it was run: as §1

[31] = molecular target: Neu5Ac(b2-6)Gal(b1-4)GlcNAc
How it was run: as §1

[32] = molecular target: Neu5Ac9Ac(a2-3)Gal(b1-3)GlcNAc
How it was run: as §1

[33] = molecular target: Neu5Gc(a2-3)Gal(b1-4)[Fuc(a1-3)]GlcNAc
How it was run: as §1

Neu5Gc(a2-6)GalNAc = molecular target: Neu5Gc(a2-6)GalNAc
How it was run: as §1

B1: truncCC1G-10077 (Coprinopsis cinerea) (protein)
chain: MHHHHHHHHPLPSPGPGWVLIQNGGTGKFLCSTPSGDIGTADGPETVYDYSVQWRFIQREYTGVYHVVNRATGAYLRQIGTSMPSIGLAEENDDELKDWWMLETYDNSEIGLASIISRWTGNVLDHYGGVSVQALDNNTENSYRSWAIIPARDWLTSFSLVNGQGGLCLAAQYAREETRLSTTANVNDFHAQWVFRKPSGSSGYTIQNKYNNHYVGGTSARWELVVCCNKYFGIRNTSTQKYLAIEDGQVTFQDQDMTDRKQCWELCSGRATDTSGNDYDLIYMDDDLLEVMIPWVGDKQGDLKHYIEKRATKKPPKDKGGWQLPAAGLIKKPKFNDIRQLLQELIEQWEWDVVNEEREQIQTLVSIDEAEARRLLGRRPHPDIVAAYQRSRSSTLFRIDRQGYFNIAGDRYVNIQGQYGDDSYFHIALPVGVRFGREQIRRFLRDSLDRSTSVTITPTTCKPPSGGPDYNRDPDSDGDNSWIKWTIAVVGTSAIKHSEL
glycan array binding signal (z-score) [1]: 3.72
glycan array binding signal (z-score) (Fuc(a1-2)Gal(b1-4)Glc): -0.216
glycan array binding signal (z-score) [2]: 2.81
glycan array binding signal (z-score) [3]: 0.519
glycan array binding signal (z-score) [4]: 1.66
glycan array binding signal (z-score) [5]: 3.65
glycan array binding signal (z-score) [6]: -0.829
glycan array binding signal (z-score) [7]: -0.664
glycan array binding signal (z-score) [8]: 3.46
glycan array binding signal (z-score) [9]: 3.13
glycan array binding signal (z-score) [10]: 0.359
glycan array binding signal (z-score) [11]: -0.119
glycan array binding signal (z-score) [12]: 3.74
glycan array binding signal (z-score) [13]: -0.532
glycan array binding signal (z-score) [14]: 0.374
glycan array binding signal (z-score) [15]: -0.821
glycan array binding signal (z-score) [16]: -1.04
glycan array binding signal (z-score) [17]: -0.242
glycan array binding signal (z-score) (GlcA(b1-6)Gal): 4.61
glycan array binding signal (z-score) [18]: -0.15
glycan array binding signal (z-score) [19]: 1.17
glycan array binding signal (z-score) [20]: 0.218
glycan array binding signal (z-score) [21]: -0.144
glycan array binding signal (z-score) [22]: 0.384
glycan array binding signal (z-score) [23]: 2.91
glycan array binding signal (z-score) [24]: -0.855
glycan array binding signal (z-score) [25]: -1.07
glycan array binding signal (z-score) [26]: 0.244
glycan array binding signal (z-score) [27]: 3.72
glycan array binding signal (z-score) [28]: 0.521
glycan array binding signal (z-score) [29]: 3.21
glycan array binding signal (z-score) [30]: 0.249
glycan array binding signal (z-score) [31]: -1.25
glycan array binding signal (z-score) [32]: -1.02
glycan array binding signal (z-score) [33]: 3.02
glycan array binding signal (z-score) (Neu5Gc(a2-6)GalNAc): -0.873
